From PubChem
Most compounds without a hit are left out; they make up all but 1.3% or so of the library.
FadD28 binding = inhibitors of FadD28 bisubstrate probe binding, primary screen, biochemical, fluorescence polarization, single point; inhibition, % at 12.5 µM; 360,000 tested, 0.22% active; AID 588549, 2011; in the data active means inhibition above about 8.5%, passing the limit was not always enough; inconclusive means no clear call, values can overlap the other calls
Mtb UGM inh = M. tuberculosis UGM enzyme inhibitors, primary screen, biochemical, fluorescence polarization, single point. UDP-galactopyranose mutase (Mycobacterium tuberculosis (strain ATCC 25618 / H37Rv)), …. purified UGM, fluorescence polarization probe displacement. inhibition, % at 10 µM. 320,000 tested, 0.06% active. AID 504406, 2011; in the data active means inhibition above about 10%, passing the limit was not always enough; inconclusive means no clear call, values can overlap the other calls
Rv3671c protease = Rv3671c serine protease inhibitors, primary screen, biochemical, fluorescence polarization, M. tuberculosis H37Rv; P9WHR9; inhibition, % at 5.96 µM; 320,000 tested, 0.048% active; AID 2606, 2010;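 further: extracellular domain of Rv3671c used as enzyme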
Target sequence (P9WHR9 whole entry, looked up, the tested form may be a part): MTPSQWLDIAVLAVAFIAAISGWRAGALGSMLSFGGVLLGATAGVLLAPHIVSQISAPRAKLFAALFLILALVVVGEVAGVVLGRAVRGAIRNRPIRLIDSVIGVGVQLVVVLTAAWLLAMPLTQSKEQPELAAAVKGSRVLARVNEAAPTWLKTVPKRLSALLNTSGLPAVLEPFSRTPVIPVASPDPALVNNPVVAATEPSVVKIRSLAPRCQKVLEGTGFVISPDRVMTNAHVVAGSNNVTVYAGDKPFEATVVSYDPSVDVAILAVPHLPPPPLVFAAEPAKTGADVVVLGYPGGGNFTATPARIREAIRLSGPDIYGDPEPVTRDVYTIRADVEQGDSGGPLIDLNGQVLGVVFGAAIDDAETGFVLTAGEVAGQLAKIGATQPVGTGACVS
RecA intein inh = Mtb RecA intein splicing inhibitors, primary screen, biochemical, fluorescence, HTS | cell-free RecA intein splicing | AID 2221, 2009 | inhibition, % (concentration not given with the values) | 290,000 tested, 0.75% active; in the data active means inhibition above about 30%; inconclusive means no clear call, values can overlap the other calls
PrP 5UTR inh = inhibition of PrP 5' UTR reporter expression. cell-based PrP 5' UTR mRNA reporter, plate reader. 340,000 tested, 0.35% active. inhibition, % (concentration not given with the values); in the data active means inhibition above about 52%
BJeLR viability = MLPCN primary cell-based screen for lethality selective to Ras in HRASV12 cells. 300,000 tested, 0.17% active. AID 1554, 2009. BJeLR (HRASV12) viability, CellTiter-Glo ATP luminescence, 48 h. inhibition, % (concentration not given with the values); in the data active means inhibition above about 50%; inconclusive means no clear call, values can overlap the other calls
Rv3671c cf = Rv3671c serine protease inhibitors, retest, confirmation, biochemical, fluorescence polarization, M. tuberculosis H37Rv | inhibition, % at 5.96 µM | 140 tested, 40% active | shares compounds with Rv3671c protease | AID 2761, 2010
Numbers stand for hits; 0 = inactive; ? = inconclusive; - = no result shown; + = active, no number. Unless noted, no stated cut-off is given here; in the data, active means inhibition above about 38%; inactive means the rest.

SMILES	FadD28 binding	Mtb UGM inh	Rv3671c protease	RecA intein inh	PrP 5UTR inh	BJeLR viability	Rv3671c cf
CCn1c(CSc2nnc(-c3cccnc3)n2-c2ccccc2C)nc2cc(C(=O)O)ccc21	-	0	48.5	-	-	-	63.8
CC1CCC(C)(NS(=O)(=O)OCC(Cl)(Cl)Cl)CC1 (configuration not stated)	0	0	0	0	0	0	-
CC1(Oc2ccc3ccccc3c2)CCN(Cc2cccn2-c2nccs2)C1 (configuration not stated)	0	-	-	-	-	-	-
CC(C)(C)C(=O)Nc1sc(-c2ccccc2)cc1C(=O)O	0	0	0	0	0	0	-
COc1cnc(NS(=O)(=O)c2ccc(N)cc2)nc1	0	0	84.6	0	0	0	0
O=C1CCCC2=C1C(c1ccc(Cl)cc1)C1C(=O)c3ccccc3C1=N2 (configuration not stated)	?	0	40	0	0	0	0
COC(=O)C1=C(C)NC(C)=C(C(=O)OC)C1C(=O)OCC(=O)NC1CCCCC1C (configuration not stated)	0	-	-	-	-	-	-
O=C(CSc1c(F)c(F)cc(F)c1F)Nc1ccc(C2SCCS2)cc1	0	0	164	0	0	0	0
CN(C)c1nc(N(C)C)c2cnn(C)c2n1	0	-	-	-	0	-	-
N#Cc1c(SCC(=O)Nc2nc3ccc(Br)cc3s2)sc2c(O)cc(=O)[nH]c12	0	0	0	-	0	0	-
O=C(NC1CCN(C(=O)c2cccc([N+](=O)[O-])c2)CC1)c1ccccc1	0	0	144.3	0	0	0	0
O=C1NN=C2CCCCCCC12 (configuration not stated)	0	-	-	-	-	-	-
CC(=O)OCC(=O)Nc1c(C)cccc1C	0	0	0	-	0	0	-
Cc1nn(-c2ccc(Br)cc2)c(=O)c2ccccc12	0	0	71	0	0	0	0
O=C1c2ccccc2-c2onc3ccc(NCc4ccco4)c1c23	11.6	12.2	106.5	0	0	0	81.0
CCN1C(=O)C(CC(=O)Nc2ccc(F)cc2)N(CCc2ccc(OC)cc2)C1=S (configuration not stated)	0	0	51	0	0	0	0
O=C(O)c1cccc2c1-c1ccc([N+](=O)[O-])cc1C2=O	0	-	-	-	0	-	-
COc1ccccc1Oc1c(C)oc2cc(OC(=O)c3ccco3)ccc2c1=O	0	0	0	-	0	-	-
O=[N+]([O-])c1ccc(CNc2ccc(F)cc2)s1	0	0	0	0	0	0	-
COc1ccc(N/C=C(\C(C)=O)c2ccc(OC)c(OC)c2)cc1OC	0	0	89.5	0	0	0	0
CCCCNC(=O)C1(C)CCCCN1C(=O)c1c(C)noc1C (configuration not stated)	0	-	-	-	-	-	-
O=C(N/N=C/c1cccnc1)c1cccc(NC(=O)c2cccc(Br)c2)c1	0	0	60.9	0	0	0	0
CC(=O)c1ccc(S(=O)(=O)Nc2cccc(-c3ccc4nncn4n3)c2)cc1	0	0	56	0	0	0	0
COc1ccc(/C(=C\Nc2ccc(C)c(C)c2)C(C)=O)cc1OC	0	0	0	0	0	0	-
Nc1cc(C(=O)O)c(N)c2c1C(=O)c1ccccc1C2=O	8.3	0	61.5	0	0	0	52.0
SMILES	FadD28 binding	Mtb UGM inh	Rv3671c protease	RecA intein inh	PrP 5UTR inh	BJeLR viability	Rv3671c cf
CCC(C)OC(=O)n1ccc(C(=O)Nc2nccs2)n1 (configuration not stated)	0	0	55	0	0	0	49
COc1ccc(C(=O)Nc2c(O)ccc3ccccc23)cc1OC	0	0	0	0	0	0	-
Cc1ccc(SCC(=O)OCC(=O)N(CCC#N)c2ccccc2)cc1C	0	0	0	0	0	0	-
CC(C)Cn1c(N)c(C(=O)COC(=O)c2ccc(O)cc2)c(=O)n(C)c1=O	0	0	60.1	0	0	0	0
C1C2CC3C1C3C2=NN=C1C2CC3C(C2)C13	0	-	-	-	-	-	-
O=C(N/N=C/c1cc(Br)ccc1O)c1ccncc1	0	0	41.4	0	0	0	0
CC1=C(C(N)=O)C(c2cccs2)n2nc(-c3cccc(C)c3)nc2N1 (configuration not stated)	0	0	43	0	0	0	52
CC(=O)Oc1ccc2c(c1)Oc1cc(OC(C)=O)ccc1C21OC(=O)c2ccccc21	41	?	122	-	0	-	123
C#CCn1cc(/C=N/Nc2nc3ccccc3[nH]2)c2ccccc21	0	0	61.6	0	0	0	63.7
CN1c2ccccc2C(C)(C)C12CC(CCl)=NO2 (configuration not stated)	0	0	0	0	0	0	-
COc1ccc(CNC(=O)C2Cc3c(-c4ccccc4Oc4ccccc4)ccnc3O2)cc1OC (configuration not stated)	0	-	-	-	-	-	-
COc1ccc(C(CNC(=O)c2ccc(C)c(S(=O)(=O)N3CCCCC3)c2)N2CCCC2)cc1 (configuration not stated)	0	-	-	-	0	-	-
CCCCNc1c2c3c(cccc3n(C)c1=O)C(=O)c1ccccc1-2	0	28	43	0	0	0	57
COc1ccc(CN2C(=O)C(CC(=O)NC3CC3)CC(C(=O)N(C)C)=C2C)cc1 (configuration not stated)	0	-	-	-	-	-	-
Cc1cc(C)c(-c2cc(NC(=O)COC(=O)c3ccc(NC(=O)CC#N)cc3)n(-c3ccccc3)n2)cc1C	0	0	42	0	0	0	0
CSC[C@@H]1NC(=S)N(c2ccc(C)cc2)C1=O	0	0	91	0	0	0	83
CCc1ccc(/C=C(/C#N)C(N)=S)s1	0	0	0	-	0	0	-
Cn1c(=O)c(NCCc2ccccc2)c2c3c(cccc31)C(=O)c1ccccc1-2	93	44	+	0	0	0	+
CCCc1cc(=O)oc2cc(C)cc(OC(=O)c3ccco3)c12	0	0	66	0	0	0	84
Cc1n[nH]c(=O)c2c(NC(=O)CSc3nc4ccccc4c(=O)n3CCCOC(C)C)oc(C)c12	0	0	91.9	0	0	0	0
CC(C)(C)c1ccc(C(O)c2ncc(-c3ccccc3F)[nH]2)cc1 (configuration not stated)	0	-	-	-	-	-	-
CCOC(=O)c1c(NS(=O)(=O)Cc2ccccc2)sc2c1CCCC2	0	0	0	-	0	0	-
C=CCNC(=O)CSc1nnc(-c2cccc(S(=O)(=O)N3CCOCC3)c2)o1	0	-	-	-	-	-	-
